Laboratory results as given in PubChem BioAssay AID651704 (Broad Institute, 2012).
About 1,600 (0.46%) of roughly 350,000 compounds were called active.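 How the source made its calls: active means every replicate reaching a set inhibition limit, whatever the replicate mean (cut at about 25% in these data); inconclusive means mean inhibition reaches that limit but some replicates miss it; inactive means the rest.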 The full list was thinned out, with actives kept by preference.

biological target: Protein AF-9 (Homo sapiens) (UniProt P42568); assay: inhibitors of AF4 peptide binding to AF9, primary screen, biochemical, AlphaScreen, biotin-AF4 peptide, FLAG-AF9, single point (AID 651704); details: at 10 µM, stronger effect = higher value;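 further: 0% = plate neutral control median and 100% = total signal loss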
Sequence (P42568 whole entry, looked up): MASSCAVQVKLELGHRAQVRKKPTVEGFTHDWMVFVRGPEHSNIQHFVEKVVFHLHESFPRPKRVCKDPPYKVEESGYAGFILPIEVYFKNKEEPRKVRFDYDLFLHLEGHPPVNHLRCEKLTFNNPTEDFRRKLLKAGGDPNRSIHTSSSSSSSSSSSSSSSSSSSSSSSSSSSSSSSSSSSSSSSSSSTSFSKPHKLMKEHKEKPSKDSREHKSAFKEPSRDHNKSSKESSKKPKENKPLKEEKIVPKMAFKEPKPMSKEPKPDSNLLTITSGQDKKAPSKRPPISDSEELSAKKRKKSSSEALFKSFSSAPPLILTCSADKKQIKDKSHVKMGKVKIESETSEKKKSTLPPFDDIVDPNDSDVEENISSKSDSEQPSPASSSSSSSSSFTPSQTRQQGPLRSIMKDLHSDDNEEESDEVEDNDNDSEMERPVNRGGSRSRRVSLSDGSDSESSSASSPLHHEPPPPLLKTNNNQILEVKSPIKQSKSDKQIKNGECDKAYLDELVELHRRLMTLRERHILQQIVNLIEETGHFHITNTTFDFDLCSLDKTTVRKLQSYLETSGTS

inhibition, active:
C/C(=N\NS(=O)(=O)c1ccc(Cl)cc1)c1ccc(NC(=O)c2ccco2)cc1 26.4%
O=C(C[C@@H]1CC[C@@H]2[C@H](COC[C@@H](O)CN2S(=O)(=O)c2ccccc2)O1)NCC1CCCCC1 33.9%
O=[N+]([O-])c1ccccc1Nc1ccc(O)cc1 28.1%
COc1cccc2c1C(=O)c1c(O)c3c(c(O)c1C2=O)CC(O)(C(C)=NNC(=O)c1ccc(Cl)c(Cl)c1)CC3OC1CC(N)C(O)C(C)O1 (configuration not stated) 33.8%
O=C(c1ccc(F)cc1)n1c(=S)nc2ccccn21 37.5%
COc1ccc2[nH]c3c(C)c4cc[n+](C)cc4c(C)c3c2c1 57.7%
Cc1ccc(S(=O)(=O)N2C[C@H](O)COC[C@@H]3O[C@@H](CC(=O)NCC4CCCCC4)CC[C@H]32)cc1 27%
CN(C)c1ccc(Nc2c3c4c(cccc4n(C)c2=O)C(=O)c2ccccc2-3)cc1 64.1%
Cc1ccc(Nc2cc(C)nc3c(C)ccc([N+](=O)[O-])c23)cc1 33.4%

inhibition, inactive:
O=C([C@@H]1[C@@H](CO)[C@@H]2Cn3c(ccc(-c4ccccc4F)c3=O)[C@H]1N2C(=O)C1CCC1)N1CCCCC1 -3.29%
C[C@H](CO)N1C[C@H](C)[C@H](CN(C)CC2CCCCC2)OCCCC[C@H](C)Oc2ccc(NC(=O)c3ccncc3)cc2C1=O -4.16%
Cc1ccccc1S(=O)(=O)N1CC[C@H]2[C@H](CO)Nc3ccc(-c4cccc(F)c4)cc3[C@H]21 -2.53%
CCCC#Cc1ccc([C@H]2[C@@H](CO)N3C(=O)CN(C(=O)c4ccncc4)C[C@H]23)cc1 -2.78%
CCCNC(=O)N1CC2(CCN(C(=O)C3CC3)CC2)c2c([nH]c3cc(OC)ccc23)[C@H]1CO -0.242%
COc1ccc(S(=O)(=O)Nc2ccc3c(c2)CC(=O)N([C@@H](C)CO)C[C@@H](C)[C@@H](CN(C)Cc2ccc(C(=O)Nc4ccccc4N)cc2)O3)cc1 -0.302%
CO[C@@H]1CN(C)C(=O)c2cc(NC(C)=O)ccc2OC[C@H](C)N(Cc2ccccn2)C[C@H]1C -0.12%
Cc1ccc(S(=O)(=O)N2CCCCC2)cc1NC(=O)c1cccnc1 2.47%
CO[C@H]1CN(C)C(=O)c2ccc(NC(=O)C3CC3)cc2OC[C@@H](C)N(Cc2ccc(F)cc2)C[C@@H]1C 2.37%
O=C(C1CCCC1)N1CC(=O)N2[C@H](C1)[C@@H](c1ccc(-c3cccnc3)cc1)[C@@H]2CO -2.09%
C[C@@H]1CN([C@H](C)CO)C(=O)Cc2cc(N(C)C)ccc2O[C@@H]1CN(C)Cc1ccccc1 3.48%
CCS(=O)(=O)N1CCC(N2CCN(c3ccccc3)CC2)CC1 -4.72%
CCC(=O)Nc1ccc2c(c1)C(=O)N(C)[C@@H]1CC[C@@H](CC(=O)NCCN3CCCCC3)O[C@@H]1CO2 0.544%
COCC#Cc1ccc([C@@H]2[C@@H](CO)N3C(=O)CN(C(=O)C4CCOCC4)C[C@@H]23)cc1 -0.906%
COc1ccc2c3c(n(C)c2c1)[C@@H](CO)N(C(C)=O)CC31CCN(Cc2nccs2)CC1 3.54%
COc1ccccc1NC(=O)Nc1ccc2c(c1)OC[C@H](C)NC[C@H](C)[C@@H](OC)CN(C)C2=O 1.19%
O=C(CN(c1ccccc1)S(=O)(=O)c1ccc(Cl)cc1)Nc1ccccc1C(=O)N1CCCC1 0.298%
Nc1ccccc1C(=O)NC1CCCCNC1=O (configuration not stated) -2.44%
Cc1ccc(S(=O)(=O)Nc2ccc3c(c2)C(=O)N([C@H](C)CO)C[C@@H](C)[C@@H](CN(C)C(=O)CCC(F)(F)F)OCCCC[C@@H](C)O3)cc1 -0.265%
NC(=O)CSc1nnc(NC(=O)c2ccc3ccccc3c2)s1 -1.88%
O=C(c1cccc(F)c1)N1CC[C@@H]2[C@H](CO)Nc3ccc(C#Cc4ccccc4)cc3[C@@H]21 -0.355%
O=S(=O)(NC1CCCCC1N1CCC(O)CC1)c1ccc(Cl)cc1 (configuration not stated) 3.3%
O=C(Cc1cccnc1)N1CC(=O)N2[C@@H](CO)[C@@H](c3ccc(C#CC4CCCC4)cc3)[C@@H]2C1 0.34%
COc1ccccc1C#Cc1ccc([C@@H]2[C@H](CO)N3CCCCN(C(=O)C4CCCC4)C[C@@H]23)cc1 6.51%
C[C@@H]1CN([C@@H](C)CO)C(=O)c2cc(-c3ccc(F)cc3)cnc2O[C@@H]1CN(C)Cc1ccc(C(=O)O)cc1 -2.45%
C[C@@H]1CN([C@@H](C)CO)C(=O)c2cc(-c3cccnc3)cnc2O[C@@H]1CN(C)C(=O)C1CC1 -2.51%
CN1C(=O)c2cc(NC(=O)C3CCCC3)ccc2OC[C@@H]2O[C@@H](CC(=O)NCCc3ccncc3)CC[C@@H]21 1.93%
C/C=C/c1ccc([C@@H]2[C@H](CO)N(CC3CCCC3)C23CN(C(=O)CC2CC2)C3)cc1 5.28%
CCOc1cc(N2CCOCC2)c(OCC)cc1NC(=O)COc1cccc(Cl)c1 3.04%
N#C[C@@H]1[C@@H](c2ccccc2C2=CCCC2)[C@H](CO)N1C(=O)NC1CCCC1 2.11%
C[C@H](CO)N1C[C@H](C)[C@H](CN(C)Cc2ccc3c(c2)OCO3)OCCCC[C@H](C)Oc2ccc(NC(=O)c3ccccc3)cc2C1=O 4.39%
C[C@H](CO)N1C[C@H](C)[C@@H](CN(C)Cc2ccc3c(c2)OCO3)OCCCC[C@H](C)Oc2ccc(NC(=O)Nc3ccc(C(F)(F)F)cc3)cc2C1=O 4.81%
CO[C@@H]1CC[C@@H]2CCOc3ccc(C#N)cc3C(=O)N(C)C[C@@H](C)C(=O)N(C)C[C@@H]1O2 3.45%
COc1cccc(-c2ccc([C@@H]3[C@H]4CN(C(=O)c5cccnc5)CC(=O)N4[C@H]3CO)cc2)c1 0.197%
O=C(CC1CC1)Nc1ccc2c(c1)[C@@H]1C[C@@H](CC(=O)NC3CCCCC3)O[C@H](CO)[C@@H]1O2 0.025%
Cc1cc(Nc2ccc(C(=O)N3CCCCC3)cc2)c2cccc(C)c2n1 -1.38%
COc1ccccc1C(=O)Nc1ccc2c(c1)C(=O)N(C)C[C@@H](OC)[C@@H](C)CN(C)[C@H](C)CO2 -2.27%
COc1ccc(C#Cc2ccc([C@@H]3[C@@H](CO)N4C(=O)CN(C(=O)c5ccc(F)cc5)C[C@@H]34)cc2)cc1 -3.35%
